ChEMBL document CHEMBL3988442, “University of Dundee, Small-Polar-MMV Screening Library” (2021)

Each molecule was assayed against T1, Aspartate--tRNA(Asp/Asn) ligase (Mycobacterium tuberculosis (strain ATCC 25618 / H37Rv)) (UniProt P9WFW3) (assay: Assay for Asp RNA synthetase-1 from Mycobacterium tuberculosis). Conditions: 30 µM.
T1 sequence (whole entry): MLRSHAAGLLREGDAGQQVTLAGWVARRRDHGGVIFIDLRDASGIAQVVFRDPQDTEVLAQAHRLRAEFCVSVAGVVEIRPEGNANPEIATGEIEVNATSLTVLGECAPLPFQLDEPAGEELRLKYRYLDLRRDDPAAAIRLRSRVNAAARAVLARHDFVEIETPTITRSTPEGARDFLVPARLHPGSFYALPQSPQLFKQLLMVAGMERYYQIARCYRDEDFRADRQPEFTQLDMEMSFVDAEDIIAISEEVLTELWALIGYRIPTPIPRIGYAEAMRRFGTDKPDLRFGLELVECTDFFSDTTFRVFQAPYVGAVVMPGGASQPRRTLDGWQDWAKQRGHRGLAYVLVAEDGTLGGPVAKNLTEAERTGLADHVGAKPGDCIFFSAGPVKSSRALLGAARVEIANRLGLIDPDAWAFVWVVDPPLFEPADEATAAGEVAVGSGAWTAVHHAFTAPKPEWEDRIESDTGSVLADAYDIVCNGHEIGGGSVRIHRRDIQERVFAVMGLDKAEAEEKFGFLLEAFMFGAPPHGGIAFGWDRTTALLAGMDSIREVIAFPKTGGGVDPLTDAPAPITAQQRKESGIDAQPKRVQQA
Assay type: functional
Design: scale not given: in the data most compounds retested in dose-response had high values

Structure (SMILES) | Percent Effect [%]
CCN1C(=O)CCCC12CCCN(C(=O)c1conc1C)C2 (stereo not given) | -4.46
Cn1cc(-c2nnn3c2COC(CNCc2nccs2)C3)cn1 (stereo not given) | -4.41
NCC1CN(c2nc(-c3ccccc3)nc3c2CCNCC3)CCO1 (stereo not given) | -0.798
CC(CNCc1ccncc1)Oc1ccccn1 (stereo not given) | -2.38
O=C(N1CCOCC1)[C@@]12CCO[C@@H]1CCN(Cc1ccccc1F)C2 | -6.79
COc1cccc(S(=O)(=O)N2CCn3cnc(COCC4CC4)c3C2)c1 | 6.08
c1cncc(C2COC3(CCN(CC4CC4)CC3)C2)c1 (stereo not given) | -0.915
CN1CCN(c2ncnc3c2c(C(=O)NC2CC2)c2ccccn23)CC1 | 5.32
Cc1nc(CN2CCOC(Cn3cncn3)C2)nc2ccccc12 (stereo not given) | -2.91
COc1ccccc1OC1CCN(Cc2cnc(N(C)C)nc2)CC1 | -2.72
CCC(=O)Nc1nnc(CCCOc2ccccc2)s1 | -2.47
O=C(NCCc1cccc(F)c1)NCC(O)c1cccc(F)c1 (stereo not given) | -1.7
CN(c1ccc(F)c(F)c1)S(=O)(=O)c1cc(C(=O)O)cs1 | 1.3
CCc1nnc2n1CCN(CC(=O)Nc1sccc1C#N)C2 | -0.787
CC(=O)N1CCN(c2cc(-c3ccccc3)nc3c(C)c(C)nn23)CC1 | 2.46
CN1CC(=O)N(c2cnn(C)c2)CC12CCN(Cc1nccn1C)C2 (stereo not given) | -3.88
CCOCC1CN(C(=O)CS(C)(=O)=O)Cc2cnn(C)c21 (stereo not given) | 1.19
Cc1cc(CN2CCOC(CN(C)c3cccnn3)C2)no1 (stereo not given) | -2.36
O=S(=O)(NCCN1CCCCC1Cn1cncn1)c1ccccc1 (stereo not given) | 1.46
Cc1cc(OCC(=O)NS(=O)(=O)c2c(C)noc2C)ccc1Cl | -2.01

Structure (SMILES) | Percent Effect [%]
COc1ccc(CNC(C)c2ccc3[nH]c(=O)[nH]c3c2)cc1 (stereo not given) | 2.66
CCCc1n[nH]c(C2CN(Cc3nnc(C4CC4)o3)CCO2)n1 (stereo not given) | -8.48
Cc1ccc([C@@H]2CN(C(=O)c3csc(C)n3)C[C@H]2NC(=O)C2CC2)cc1 | -3.36
Cc1cccc(CNC(=O)CNc2cc(CO)ccc2Cl)c1 | 5.12
COCCN1C(=O)CCC12CCN(C(=O)NC(C)C)CC2 | -3.16
CC(C)C(Sc1nnc(C2CC2)n1C1CC1)C(=O)NCc1cccnc1 (stereo not given) | -2.03
Cc1ccc(CC(=O)N2CCCC(c3cc(C)[nH]n3)C2)cn1 (stereo not given) | -0.962
CS(=O)(=O)NCC1CCCN(C(=O)COc2ccc(F)cc2)C1 (stereo not given) | -1.75
Cc1nn(C)c(C)c1C1CCCN1CCCc1nc2ccccc2o1 (stereo not given) | 3.71
Cc1ccc2c(c1)CN(C(=O)C1CCCCC1)C(CN(C)C)CO2 (stereo not given) | 1.26
O=C(NCc1ccco1)[C@@H]1CCO[C@@H]2CCN(c3ccncn3)C[C@H]21 | 1.19
Cc1nc[nH]c1CN(C)CC1CCCN(CCc2ccc(Cl)cc2)C1 (stereo not given) | 4.6
COC(=O)c1cccn1C1CCN(Cc2ccccc2)CC1 | 0.995
CC(NC(=O)NCCCN(C)S(C)(=O)=O)c1cccc(Cl)c1 (stereo not given) | 1.12
CCS(=O)(=O)N1C[C@H]2C[C@H](C(=O)N(C)C)[C@@H](C1)O2 | 3.87
COCC1CN(CC2CC2)Cc2nn(C)cc21 (stereo not given) | 12.6
COc1c(C2CCCN2CC(=O)Nc2nc(C)cs2)c(C)nn1C (stereo not given) | -3
Cn1nc2c(cc1=O)CN(CCc1nc3ccccc3c(=O)[nH]1)CC2 | 7.01
CCc1cnc(CN(C(C)=O)C2CCN(CCS(C)(=O)=O)C2)o1 (stereo not given) | -3.9
CNC(=O)CCCNCc1c(C(C)C)nn(C)c1N(C)C | 1.04
